From ChEMBL document CHEMBL1157539, “Thousands of chemical starting points for antimalarial lead identification” (Nature, 2010) come the findings set out here.

Several values for one entry are separate records, joined by “and”; a condition that tells them apart may be missing. Equal values may be shown once.

The subject of one experiment is Plasmodium falciparum. Put plainly: GSK_TCMDC: Inhibition of Plasmodium falciparum 3D7 in whole red blood cells, using parasite LDH activity as an index of growth. Test compounds present at 2uM. The class given is functional.
Take `COC(=O)c1cccc(C#CCCOCCCCCCNC[C@H](O)c2cc(Cl)c(N)c(Cl)c2)c1`: the Inhibition is reported as 97%.

`COc1ccccc1Nc1nc(C)cc(NCc2ccc(-n3ccnc3)cc2)n1` gave an Inhibition of 90%.

In the case of `COc1ccc2cc(-c3nc(-c4c(Cl)cccc4Cl)[nH]c3-c3ccnc(NCCCN4CCCCC4C)c3)ccc2c1.O=C(O)C(F)(F)F` (stereo not drawn), the Inhibition worked out at 94%.

A further experiment has as its system Plasmodium falciparum. The experiment in a line: GSK_TCMDC: Inhibition of Plasmodium falciparum Dd2 in whole red blood cells, using parasite LDH activity as an index of growth. Test compounds present at 2uM. It counts as functional.
In turn, `CCCNc1ccc2nccc(CCN3CCC(NCc4ccc5c(c4)NC(=O)CS5)CC3)c2n1.Cl` returned an Inhibition of 17%.

`CNS(=O)(=O)c1ccc2c(c1)nc(C1CCN(CC3CCC(NC(=O)/C=C/c4ccc(Cl)c(Cl)c4)CC3)CC1)n2C` (stereo not drawn): the Inhibition came out at 96%.

`CCC[C@@H]([C@@H](CC1CCCCC1)C(=O)NC(C(=O)Nc1nccs1)C(CC)c1ccccc1)N(O)C=O` (stereo partly drawn) had an Inhibition of 19%.

For `Cc1cc(C=C2SC(=Nc3ccccc3)N(C3CCCC3)C2=O)c(C)n1-c1ccc(Cl)cc1`, the Inhibition is 70%.

`Cn1nc(-c2cccc(CNCc3ccccc3)c2)c2cnc(NC3CCCC3)nc21`: the Inhibition worked out at 11%.

In turn, `CCCN(Cc1ccc(OCC)cc1)Cc1cc(=O)c2cc(Cl)ccc2[nH]1` had an Inhibition of 82%.

`COc1cc2nc(NCCc3ccccc3)nc(NCc3cnn(C)c3C)c2cc1OC`: the Inhibition was found to be 94%.

`CC(=O)c1ccc(S(=O)(=O)N2CCC(C(=O)Nc3ccccc3N3CCCC3)CC2)cc1`: the Inhibition was 99%.

Regarding `CN1CCCN(Cc2ccc(-c3ccc(NC(=O)c4cccc(C#N)c4)cc3)cc2)CC1.O=C(O)C(F)(F)F`, the Inhibition is reported as 67%.

`Clc1ccc2c(NCc3ccc4c(c3)OCO4)ccnc2c1` showed an Inhibition of 97%.

`COc1ccc2ccccc2c1CNCCCCCCNCc1c(OC)ccc2ccccc12.Cl` displayed an Inhibition of 35%.

For the compound `CC1CN(Cc2ccc(C#N)cc2)CCN1c1ccc(NC(=O)c2cccs2)cc1.O=C(O)C(F)(F)F` (stereo not drawn), the Inhibition was found to be 89%.

Turning to `COc1cccc(CNC(=O)[C@@H]2CN(C(=O)c3ccccc3)CCN2)c1.O=C(O)C(F)(F)F`, the Inhibition worked out at 0%.

Compound `Cc1cc(CN2C(=O)C(c3ccccc3)(c3ccccc3)N=C2N)c(C(F)(F)F)o1` displayed an Inhibition of 84%.

As for `CC(C)C[C@@H](NC(=O)NC1CCC(CCN2C3CCC2CC(OC(=O)C(CO)c2ccccc2)C3)CC1)C(O)(c1ccccc1)c1ccccc1` (stereo partly drawn), the Inhibition amounted to 71%.

`Cc1cc(=NN=Cc2ccc(Cl)cc2)c2ccccc2[nH]1` showed an Inhibition of 87%.

The compound `CCCCCCCN1CC[C@@H](CCCc2ccnc3ccc(OCCCCN/C(N)=N/O)cc23)[C@@H](CC)C1.O=C(O)C(=O)O` showed an Inhibition of 39%.

In turn, `Br.CCOC(=O)c1cc(Cl)ccc1OCCCON1C(=N)N=C(N)NC1(C)C` gave an Inhibition of 95%.

`Cc1cc(N(C)C)nc(Nc2ccc(NC(=O)Nc3ccccc3)cc2)n1`: the Inhibition came to 100%.

The compound `C[C@@H](COc1ccccc1)NCC(O)c1ccc([N+](=O)[O-])c(OCc2ccccc2)c1` (stereo partly drawn) displayed an Inhibition of 64%.

As for `Cc1cc(N[C@@H](Cc2ccccc2)C(=O)Nc2ccccc2)nc(NCCc2ccc(F)cc2)n1.O=C(O)C(F)(F)F`, the Inhibition is given as 81%.

In the case of `C=CCc1cc(Cc2cnc(N)nc2N)c2ccc(C)nc2c1OC`, the Inhibition turned out to be 0%.

`CC(C)(C)c1ccc(CN2CCC(CNC(=O)c3cc(-c4ccccc4Cl)cs3)C2)cc1.O=C(O)C(F)(F)F` (stereo not drawn) yielded an Inhibition of 56%.

Take `COc1cc(C2CCN(CCCCNC(=O)c3ccc(NC(=O)c4cc(C(F)(F)F)cc(C(F)(F)F)c4)cc3)CC2)ccc1OC(C)C`: the Inhibition stood at 100%.

For the compound `NC1=NC(c2ccccc2)(c2cccc(O)c2)C(=O)N1CCCc1ccccc1` (stereo not drawn), the Inhibition was 38% and 93%.

`COc1cc(NCCCCNc2ccc(Cl)c(Cl)c2)nc2ccccc12`: the Inhibition was 68%.

The compound `N#Cc1cncc(-c2nc3c(N4CCC(Cc5ccccc5)CC4)cccc3n2C2CCNC2)c1.O=C(O)C(F)(F)F` (stereo not drawn) registered an Inhibition of 7%.

`Cc1cc(Nc2cccc(C#N)c2)nc(Nc2ccccc2C)n1`: the Inhibition is listed as 46%.

Compound `N#Cc1ccc(N/C(=N\c2ccccc2Br)N(C2CCCCC2)C2CCCCC2)c(O)c1` yielded an Inhibition of 96%.

Turning to `CC(=O)Nc1ccc2[nH]cc(C3CCN(CC4CCN(C(=O)/C=C/c5ccc(Cl)c(Cl)c5)CC4)CC3)c2n1`, the Inhibition stood at 99%.

On to `c1cc(-c2nc3ccccc3[nH]2)nc(-c2nc3ccccc3[nH]2)c1`, for which the Inhibition amounted to 24%.

In turn, `CCCNCCc1ccc(NS(=O)(=O)c2cccc(-c3ccc(Cl)cc3)c2)cc1.Cl` yielded an Inhibition of 36%.

As to `COc1cc(NC(=O)Nc2cccc3ccccc23)c(OC)cc1Cl`, the Inhibition came out at 71%.

The compound `Cl.NC(=O)c1cccc(Nc2nccc(Nc3ccc4[nH]c(-c5ccccc5)cc4c3)n2)c1` yielded an Inhibition of 98%.

For `Cc1cc(C(=O)CN2C(=O)NC(C)(c3ccc4ccccc4c3)C2=O)c(C)n1Cc1ccco1` (stereo not drawn), the Inhibition turned out to be 71%.

Take `Cc1cccc(-c2nc3cc(NC(=O)c4ccc([N+](=O)[O-])o4)ccc3o2)c1`: the Inhibition is recorded as 73%.

The compound `CN1CCN(CCCN(Cc2cccc(-c3cccc(CNC4CCCC4)c3)c2)C(=O)CCC2CCCC2)CC1.O=C(O)C(F)(F)F` registered an Inhibition of 96%.

Compound `COC(=O)c1cccc(C#CCCOCCCCCCNC[C@H](O)c2cc(Cl)c(N)c(Cl)c2)c1` returned an Inhibition of 88%.

In the case of `COc1ccccc1Nc1nc(C)cc(NCc2ccc(-n3ccnc3)cc2)n1`, the Inhibition was found to be 10%.

`COc1ccc2cc(-c3nc(-c4c(Cl)cccc4Cl)[nH]c3-c3ccnc(NCCCN4CCCCC4C)c3)ccc2c1.O=C(O)C(F)(F)F` (stereo not drawn) showed an Inhibition of 86%.

Usually Inhibition stands for how much of the control response was suppressed. A higher Inhibition goes with strong suppression.
